Among the data in PubChem BioAssay AID624255 (Broad Institute, 2012) are inhibition values, retold here.

Molecules are shown by their SMILES. Where “and” joins values, the source holds several entries; their conditions need not be identical. Identical values can stand only once. Among all 77,000 compounds or so, about 4,600 (6%) were called active. Not shown: some 1% with an inconclusive outcome. The sample holds actives, similar compounds and a random draw of the others, so the mix is not that of the screen.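 The calls were made as follows: active = mean inhibition above about 93%, with at least 55% of replicates each passing it (limit read from the data, passing the limit was not always enough); inconclusive = only one of those two conditions holds; inactive = neither condition holds.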

The assay can be described thus: growth inhibition of T. cruzi in host fibroblasts – cell-based, beta-gal Tulahuen parasites, NIH3T3 host, luminescence, primary screen (AID 624255). To be noted: T. cruzi beta-gal in NIH3T3, GalScreen luminescence, 90 h; at 8.34 µM; hits give high values.
On to `COc1ccc(S(=O)(=O)N2C[C@@H](O)COC[C@H]3O[C@H](CC(=O)N[C@H]4CCN(Cc5ccccc5)C4)CC[C@@H]32)cc1`, for which the inhibition – broadly, the change of the read-out against control, counted positive when it falls – is 77.6% (inactive). In the case of `C[C@H]1CCCCO[C@@H](CN(C)Cc2ccc(C(F)(F)F)cc2)[C@@H](C)CN([C@@H](C)CO)C(=O)c2cc(NC(=O)Nc3ccccc3)ccc2O1`, the inhibition was 73.3% (inactive).

In the case of `C[C@@H](NC(=O)C[C@H]1C[C@H]2c3cc(NC(=O)C4CCOCC4)ccc3O[C@H]2[C@@H](CO)O1)c1ccccc1`, the inhibition was -16.2% (inactive). Next, `C[C@@H]1CN([C@@H](C)CO)S(=O)(=O)c2ccc(C#CCN(C)C)cc2O[C@H]1CN(C)C(=O)C1CC1`: 94.7% (active); `Cc1ccc(S(=O)(=O)Nc2ccc3c(c2)C(=O)N([C@@H](C)CO)C[C@H](C)[C@@H](CN(C)C(=O)Nc2ccc(F)cc2)OCCCC[C@H](C)O3)cc1`: 92.5% (inactive); `C[C@@H]1CN([C@@H](C)CO)S(=O)(=O)c2ccc(C3=CCCC3)cc2O[C@@H]1CN(C)Cc1ccncc1`: 69.1% (inactive). As for `COC(=O)C[C@@H]1C[C@H]2c3cc(NC(=O)Nc4ccc(F)cc4)ccc3O[C@H]2[C@@H](CO)O1`, the figure is -1.42% (inactive); as for `C[C@@H]1CCCCO[C@H](CN(C)Cc2ccc(C(F)(F)F)cc2)[C@H](C)CN([C@H](C)CO)C(=O)c2cc(NC(=O)Nc3ccc(F)cc3)ccc2O1`, 103% (active); as for `Cc1ccc(-c2ccc([C@H]3[C@H](CO)N4CCCCN(Cc5cncnc5)C[C@@H]34)cc2)cc1`, 96% (active).

For the compound `C[C@@H]1CCCCO[C@H](CN(C)C(=O)CCCN(C)C)[C@H](C)CN([C@H](C)CO)C(=O)c2cc(NC(=O)CCC(F)(F)F)ccc2O1`, the inhibition is 16.6% (inactive). Consider `COCC(=O)N1C[C@@H]2[C@H](c3ccccc31)[C@@H](CO)N2C(=O)C1CC1`, for which the inhibition is 65.2% (inactive). Regarding `CN1c2ccc(-c3ccc(C#N)cc3)cc2[C@@H]2[C@@H](CCN2C(=O)C2CCCCC2)[C@H]1CO`, the inhibition was 50.3% (inactive). Turning to `Cc1cccc(S(=O)(=O)N2C[C@H]3[C@@H](c4ccccc42)[C@H](CO)N3Cc2ccc3c(c2)OCO3)c1`, the inhibition is 72.7% (inactive). As for `O=C(Cc1ccccc1)N1CC[C@@H]2[C@H](CO)Nc3ccc(-c4ccccc4)cc3[C@@H]21`, the inhibition was 81.9% (inactive).

Take `C[C@@H]1CCCCO[C@H](CN(C)C(=O)NC2CCCCC2)[C@H](C)CN([C@H](C)CO)C(=O)c2cc(NC(=O)Nc3ccc(F)cc3)ccc2O1`: the inhibition is 110% (active). In the case of `COc1cccc(S(=O)(=O)N[C@@H]2CC[C@H](CCNC(=O)Cc3ccncc3)O[C@@H]2CO)c1`, the inhibition was -52.5% (inactive). Next, `C[C@@H]1CN([C@H](C)CO)C(=O)Cc2cc(NC(=O)Cc3ccccc3)ccc2O[C@H]1CN(C)Cc1ccc(Oc2ccccc2)cc1`: 99.8% (active). As for `Cc1ccc(S(=O)(=O)N2C[C@@H](O)COC[C@@H]3O[C@@H](CC(=O)N[C@H]4CCN(Cc5ccccc5)C4)CC[C@H]32)cc1`, the figure is -6.53% (inactive); as for `CO[C@@H]1CN(C)C(=O)c2cc(NS(=O)(=O)c3cn(C)cn3)ccc2OC[C@@H](C)NC[C@H]1C`, -12.5% (inactive).

With `O=C(c1cccc(F)c1)N1CCCCN2[C@H](CO)[C@H](c3ccc(C#CC4(O)CCCC4)cc3)[C@H]2C1`, the inhibition was 88.1% (inactive). Next, `CN1c2ccc(-c3ccccc3F)cc2[C@H]2[C@H](CCN2C(=O)Cc2ccccn2)[C@H]1CO`: 81% (inactive); `CC=Cc1ccc2n(c1=O)C[C@@H]1[C@@H](CO)[C@H](C(=O)N3CCc4ccccc4C3)N(C(=O)C3CCC3)[C@H]21` (mixture of isomers): 39.9% (inactive). As for `CCCC#Cc1ccc2c(c1)O[C@@H](CN(C)CCC)[C@@H](C)CN([C@H](C)CO)S2(=O)=O`, the figure is 63.4% (inactive); as for `O=C(C[C@H]1C[C@H]2c3cc(NC(=O)Cc4ccncc4)ccc3O[C@H]2[C@@H](CO)O1)NCc1cccc(F)c1`, -15.1% (inactive).

For `CNC[C@H]1Oc2cc(C#Cc3ccccn3)ccc2S(=O)(=O)N([C@H](C)CO)C[C@@H]1C`, the inhibition is 92.5% (inactive). As for `COc1ccccc1C#Cc1cnc2c(c1)C(=O)N([C@@H](C)CO)C[C@@H](C)[C@H](CN(C)C(=O)CN(C)C)O2`, the figure is 36.2% (inactive); as for `O=C(NCC1CC1)[C@H]1[C@H](CO)[C@H]2Cn3c(ccc(/C=C/c4ccccc4)c3=O)[C@@H]1N2C(=O)C1CCC1`, -126% (inactive). Next, `C[C@H](O)C#Cc1cnc2c(c1)C(=O)N([C@H](C)CO)C[C@H](C)[C@@H](CN(C)C(=O)Nc1ccc(F)cc1)O2`: 41% (inactive); `C[C@H](CO)N1C[C@H](C)[C@H](CN(C)Cc2ccccc2)OCCCC[C@H](C)Oc2ccc(NC(=O)c3ccccc3)cc2C1=O`: 71.5% (inactive).

As to `CC(=O)N1[C@H](CO)[C@H](c2ccc(-c3ccccc3)cc2)[C@H]1CNC(=O)C1CC1`, the inhibition is -0.382% (inactive). For `CCC(=O)N1[C@@H](CO)[C@@H]2c3ccccc3N(C(=O)c3ccccc3F)C[C@@H]21`, the inhibition was 6.74% (inactive). Next, `C[C@@H]1CN([C@H](C)CO)C(=O)c2cc(NS(=O)(=O)c3cccs3)ccc2O[C@@H](C)CCCCO[C@H]1CN(C)Cc1ccc(C(F)(F)F)cc1`: 97.6% (active); `CCS(=O)(=O)Nc1ccc2c(c1)C(=O)N(C)[C@@H]1CC[C@H](CC(=O)N[C@H]3CCN(Cc4ccccc4)C3)O[C@@H]1CO2`: 46.2% (inactive). As for `C[C@@H]1CN([C@@H](C)CO)S(=O)(=O)c2ccc(C#Cc3cccnc3)cc2O[C@@H]1CN(C)C`, the figure is -8.96% (inactive); as for `C[C@H](CO)N1C[C@H](C)[C@H](CN(C)Cc2ccccc2)Oc2ncc(-c3ccccc3)cc2C1=O`, 23.4% (inactive) and 14.8% (inactive); as for `C[C@H]1CN([C@@H](C)CO)S(=O)(=O)c2ccc(C#Cc3ccncc3)cc2O[C@@H]1CN(C)C(=O)Nc1ccc2c(c1)OCO2`, 86.1% (inactive). As to `CCCC(=O)Nc1ccc2c(c1)C(=O)N(C)C[C@@H](OC)[C@@H](C)CN(Cc1cncnc1)[C@@H](C)CO2`, the inhibition is -11% (inactive).

Consider `C[C@H](O)C#Cc1ccc2c(c1)O[C@H](CN(C)Cc1cncnc1)[C@H](C)CN([C@@H](C)CO)S2(=O)=O`, for which the inhibition was 36.8% (inactive). Consider `O=C(Nc1ccc(F)cc1)N1CCCCN2[C@H](CO)[C@H](c3ccc(C#Cc4ccccc4)cc3)[C@H]2C1`, for which the inhibition was 76.6% (inactive).

As for `C[C@H](CO)N1C[C@H](C)[C@@H](CN(C)C(=O)Nc2cc(F)ccc2F)Oc2cc(C#CC3CC3)ccc2S1(=O)=O`, the inhibition was 114% (active). Next, `O=C(C[C@@H]1CC[C@@H]2[C@H](COC[C@H](O)CN2C(=O)Cc2ccccc2)O1)NC1CCC1`: 27.2% (inactive); `COCC(=O)Nc1ccc2c(c1)OC[C@H](C)N(C(=O)c1ccccn1)C[C@@H](C)[C@H](OC)CN(C)C2=O`: 26.6% (inactive). As to `C[C@@H]1CN([C@H](C)CO)C(=O)CCCn2nncc2CO[C@@H]1CN(C)Cc1ccc(C(=O)Nc2ccccc2N)cc1`, the inhibition was 103% (active). `C[C@@H]1CN([C@H](C)CO)C(=O)c2cc(NC(=O)Nc3ccc4c(c3)OCO4)ccc2O[C@H]1CN(C)Cc1ccc(-c2ccccc2)cc1`: the inhibition is 70.1% (inactive). On to `CNC[C@@H]1OCCCC[C@H](C)Oc2ccc(NC(=O)Nc3ccccc3)cc2C(=O)N([C@H](C)CO)C[C@H]1C`, for which the inhibition is 28.6% (inactive). Next, `CS(=O)(=O)Nc1ccc2c(c1)[C@H]1C[C@H](CC(=O)NCc3ccc(Oc4ccccc4)cc3)O[C@H](CO)[C@H]1O2`: 3.92% (inactive); `CC(C)CC#Cc1ccc2c(c1)O[C@H](CN(C)Cc1ccncc1)[C@H](C)CN([C@H](C)CO)S2(=O)=O`: 118% (active). Turning to `CCC(=O)N(C)C[C@H]1Oc2cc(-c3ccccc3F)ccc2S(=O)(=O)N([C@H](C)CO)C[C@@H]1C`, the inhibition is 81.3% (inactive). Next, `C[C@H]1CCCCO[C@H](CN(C)CC2CC2)[C@@H](C)CN([C@@H](C)CO)C(=O)c2cc(NS(C)(=O)=O)ccc2O1`: 4.98% (inactive); `COc1ccc(S(=O)(=O)N[C@H]2C=C[C@@H](CC(=O)O)O[C@@H]2CO)cc1`: 8.59% (inactive); `COc1ccc(S(=O)(=O)Nc2ccc3c(c2)CC(=O)N([C@@H](C)CO)C[C@@H](C)[C@H](CN(C)S(=O)(=O)c2ccccc2)O3)cc1`: 0.553% (inactive). Regarding `CN(C)C(=O)c1ccc(-c2ccc([C@H]3[C@@H](CO)N4CCCCN(CC5CC5)C[C@H]34)cc2)cc1`, the inhibition is 108% (active). As for `CCC(=O)Nc1ccc2c(c1)C(=O)N(C)[C@@H]1CC[C@H](CC(=O)NCCc3ccncc3)O[C@@H]1CO2`, the figure is 64.6% (inactive); as for `CCCNC(=O)[C@@H]1[C@@H](CO)[C@@H]2Cn3c(cccc3=O)[C@H]1N2C(=O)C1CC1`, 38.4% (inactive).

Regarding `O=C(C[C@@H]1CC[C@@H](NC(=O)CC2CC2)[C@H](CO)O1)NCc1ccc(-c2ccccc2)cc1`, the inhibition is 36.4% (inactive).

Take `C[C@H]1CN([C@@H](C)CO)S(=O)(=O)c2ccc(C3=CCCC3)cc2O[C@H]1CN(C)Cc1cccc(C(=O)O)c1`: the inhibition was 18.6% (inactive). As for `CCNC(=O)[C@H]1[C@H](CO)[C@H]2Cn3c(cccc3=O)[C@H]2N1C(=O)C1CCCC1`, the figure is -9.09% (inactive); as for `C[C@@H]1CCCCO[C@H](CN(C)S(=O)(=O)c2ccccc2)[C@@H](C)CN([C@@H](C)CO)C(=O)c2cc(NS(=O)(=O)c3ccccc3)ccc2O1`, 78.8% (inactive); as for `COCC(=O)N(C)C[C@@H]1Oc2cc(C#CC3CC3)ccc2S(=O)(=O)N([C@H](C)CO)C[C@H]1C`, -43% (inactive).

Take `C[C@H](CO)N1C[C@H](C)[C@@H](CN(C)S(=O)(=O)c2ccccc2)Oc2ncc(C#Cc3ccccc3F)cc2C1=O`: the inhibition was 120% (active).
